Measurements as given in PubChem BioAssay (NCATS).
Several values for one entry are separate records, joined by “and”; a condition that tells them apart may be missing. Equal entries are not always repeated. Records with an inconclusive call do not appear. For part of these data: Entries with a potency or affinity are not part of this list. Activity calls are given as the source filed them. For most assays here, the call rests on the fitted dose curve; in most records, active means well fitted curve in the direction sought with a large enough effect; inconclusive means small, poorly fitted or top-dose-only effect, or another doubt; inactive means no such curve, though single readings can be large; an effect the other way counts as inactive or inconclusive.

What was measured:
[1] = Immunotoxin (HA22) sensitization/mitigation study. Vehicle arm (PBS) (AID 1159510; call rule not given here; further: potency means the concentration at half of the fitted maximal effect)
[2] = Immunotoxin (SS1P) sensitization/mitigation study. Vehicle arm (DMEM) (AID 1159513; call rule not given here; further: potency means the concentration at half of the fitted maximal effect)
[3] = Identifying Small Molecule Inhibitors of Pancreatic Cancer Stem Cells (SN12C, Adherent) (AID 1259358);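 further: cell survival measured after 48 h of compound exposure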; further: potency means the concentration at half of the fitted maximal effect
Summary of the method: (§1)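 Viability is scored by CellTiter-Glo luminescence 48 h after dosing, expressed as percent activity against vehicle and no-cell references. Spheroid formats rely on cells cultured 14 days in stem cell media beforehand.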

[4] = Identifying Small Molecule Inhibitors of Pancreatic Cancer Stem Cells (SN12C, Spheroid) (AID 1259360); settings: Potency: SN12C spheroid viability; further: potency means the concentration at half of the fitted maximal effect;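 on viability (% of control): 100% = DMSO-treated cells and 0% = wells without cells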
Summary of the method: (§2)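 After a 4 h attachment period, compounds were pinned into wells and cultures held 48 h under standard incubator conditions. Viability was then measured as CellTiter-Glo luminescence following 10 min at room temperature.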

[5] = High-throughput drug toxicity screening in the BPDCN cell line Gen2.2 (AID 1224824; call rule not given here;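 further: cells exposed to compounds for 48 h before reading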); settings: Gen2.2 BPDCN cells; at 45.8 µM (top of the series)
Summary of the method: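 Gen2.2, 500 cells/well, phenol red-free RPMI/10% FBS/Pen-Strep; 48 h cpd, 37 °C/5% CO2; CTG lum, 15 min RT. Norm: DMSO = 100%, bortezomib 9.2 uM final = 0%.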

[6] = High-throughput drug toxicity screening in the BPDCN cell line Cal-1 (AID 1224825; call rule not given here); settings: Cal-1 BPDCN cell viability, qHTS; at 45.8 µM (top of the series)
Summary of the method: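 Exponentially growing Cal-1 cells, 500 per well in phenol red-free RPMI with 10% FBS, were exposed to compounds for 48 h at 37 °C, 5% CO2. Viability was read by CellTiter-Glo luminescence and normalised to DMSO (100%) and 9.2 uM bortezomib (0%).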

[7] = qHTS assay for measurement of the activity of small molecule inhibitors on Zika virus induced Caspase-3 activity in human iPSC derived neural progenitor cells (hNPCs) (AID 1224857); further: % of control where 0% means no effect; nearly all actives have a fitted effect of over 65% in size
Summary of the method: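 Cells were plated at 350 per well and grown 16 to 20 hours. Compound pretreatment lasted one hour, after which ZIKV (2 FFU/cell) was added for 6 hours. Percent inhibition was normalized between uninfected and infected controls.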

[8] = qHTS assay for measurement of the activity of small molecule inhibitors on Zika virus induced Caspase-3 activity in human astrocytoma cells (AID 1224859);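 further: plate controls were ZIKV-infected untreated cells for no effect and uninfected cells for full effect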
Summary of the method: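 Percent inhibition of virus-induced caspase-3/7 signal is calculated against uninfected and ZIKV-infected control cells. Cells are SNB-19, infected at 2 FFU/cell for 6 h after 1 h compound exposure.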

[9] = qHTS Screen of the MIPE 4.0 Collection Against Ewings Sarcoma (RDES) (AID 1259252); further: nearly all actives have a fitted effect of over 35% in size; further: potency means the concentration at half of the fitted maximal effect
Summary of the method: (§3)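 Compound titrations go onto adherent log-phase cells 4 h after seeding, incubate 48 h at 37C, then CellTiter-Glo luminescence reports viability relative to DMSO and cell-free controls.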

[10] = qHTS Screen of the MIPE 4.0 Collection Against Ewings Sarcoma (EW8) (AID 1259255); further: nearly all actives have a fitted effect of over 35% in size; further: potency means the concentration at half of the fitted maximal effect;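 on viability: 100% = DMSO-treated cells and 0% = medium-only wells without cells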
Summary of the method: as §3

[11] = qHTS Screen of the MIPE 4.0 Collection Against Ewings Sarcoma (TC32) (AID 1259256); further: nearly all actives have a fitted effect of over 45% in size; further: potency means the concentration at half of the fitted maximal effect
Summary of the method: as §3

[12] = Ebola virus entry assay, reporter ratio channel; AC50: Channel type: primary unless noted; outcome: Channel type: primary unless noted
[13] = qHTS assay to identify small molecule inhibitors of chordoma cells - UCH-1 (AID 1259355); further: nearly all actives have a fitted effect of over 55% in size; further: potency means the concentration at half of the fitted maximal effect
Summary of the method: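 Luminescent ATP read-out (CellTiter-Glo, 30min at room temperature) measured viability of UCH-1 cells exposed for 48hr to test drugs at 15 concentrations, co-dosed with a five-agent combination of auranofin, camptothecin, doxorubicin, rubitecan and topotecan.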

[14] = qHTS assay to identify small molecule inhibitors of chordoma cells - UCH-2 (AID 1259356); further: potency means the concentration at half of the fitted maximal effect
[15] = Ebola virus entry assay, blue channel (ratio component)
[16] = Identifying Small Molecule Inhibitors of Pancreatic Cancer Stem Cells (A2780, Spheroid) (AID 1259357); settings: Potency: A2780 spheroid viability; further: potency means the concentration at half of the fitted maximal effect;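 further: spheroids pre-formed over 14 days in stem cell medium on hydrogel; compound exposure lasted 48 h before the ATP luminescence read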
Summary of the method: as §2

[17] = Identifying Small Molecule Inhibitors of Pancreatic Cancer Stem Cells (Panc1, Spheroid) (AID 1259359);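 further: compound exposure lasted 48 h before reading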
Summary of the method: as §1

With `CCCCC/C=C\C/C=C\C/C=C\C/C=C\CCCC(=O)NC1CC1` the Potency [1] was “inactive”, the Potency [2] was “inactive” and the Potency [3] was “inactive”. The Potency [4] was “inactive”.

For `C[C@@H]1[C@@H](C(=O)C[C@H]2O[C@@H]3O[C@]4(C)CC[C@@H]5[C@H](C)CC[C@@H]([C@H]2C)[C@@]35OO4)O[C@@H]2O[C@]3(C)CC[C@H]4[C@H](C)CC[C@@H]1[C@@]24OO3`, the Potency [1] was 0.0264 µM (active), the Potency [2] was 0.209 µM (active) and the cell viability, % of control (lower = more cytotoxic) [5] was 9%. The viability (% of control) [6] was 7.82%, the Potency [7] was “inactive” and the outcome [8] was “inactive”. The Potency [9] was 3.72 µM (active), the Potency [10] was 0.743 µM (active) and the Potency [11] was 20.9 µM (active).

In the case of `Cc1ccc(S(=O)(=O)N[C@@H](CCCCN)C(=O)CCl)cc1`, the AC50 [12] is reported as 28.2 µM (active), the outcome [8] is reported as “inactive” and the Potency [13] is reported as “inactive”. For the same compound, the Potency [14] was “inactive”.

With `CC(C)n1c(C=C[C@H](O)C[C@H](O)CC(=O)O)c(-c2ccc(F)cc2)c2ccccc21` the Potency [1] was 8.33 µM (active) and the Potency [2] was 9.35 µM (active).

With `O=c1c(O)c(-c2ccc(O)c(O)c2)oc2cc(O)cc(O)c12` the outcome [15] was “inactive”.

With `CC1=C2C[C@@H]3[C@@H](CC=C4C[C@@H](O)CC[C@@]43C)[C@@H]2CC[C@]12O[C@H]1C[C@H](C)CN[C@H]1[C@H]2C` the Potency [1] was 23.5 µM (active), the Potency [2] was 20.9 µM (active) and the cell viability, % of control (lower = more cytotoxic) [5] was 107%. The viability (% of control) [6] was 116%, the Potency [7] was “inactive” and the outcome [8] was “inactive”. For the same compound, the Potency [9] was “inactive”, the Potency [3] was “inactive” and the Potency [4] was “inactive”.

For `Clc1ccc(CCC(Cn2ccnc2)Sc2c(Cl)cccc2Cl)cc1` (stereo unspecified), the AC50 [12] was 22.4 µM (active), the outcome [8] was “inactive” and the Potency [13] was “inactive”. The Potency [14] was “inactive”.

In the case of `C[C@H]1O[C@@H](O[C@H]2[C@@H](O)C[C@H](O[C@H]3[C@@H](O)C[C@H](O[C@H]4CC[C@@]5(C)[C@H](CC[C@@H]6[C@@H]5CC[C@]5(C)[C@@H](C7=CC(=O)OC7)CC[C@]65O)C4)O[C@@H]3C)O[C@@H]2C)C[C@H](O)[C@@H]1O`, the AC50 [12] is reported as 0.708 µM (active), the Potency [7] is reported as “inactive” and the outcome [8] is reported as “inactive”. For the same compound, the Potency [13] was 0.112 µM (active) and the Potency [14] was 0.0461 µM (active).

In the case of `CNC(=O)N1N=C(c2ccc(N)cc2)c2cc3c(cc2CC1C)OCO3` (stereo unspecified), the Potency [2] is reported as 5.26 µM (active), the cell viability, % of control (lower = more cytotoxic) [5] is reported as 24.2% and the viability (% of control) [6] is reported as 9.51%. For the same compound, the Potency [7] was “inactive”, the outcome [8] was “inactive” and the Potency [9] was 9.35 µM (active). For the same compound, the Potency [11] was 11.8 µM (active), the Potency [16] was “inactive” and the Potency [4] was “inactive”.

With `CC(C)(C)CC(C)(C)c1ccc(O)cc1` the AC50 [12] was 17.8 µM (active) and 15.8 µM (active), the outcome [8] was “inactive” and the Potency [13] was “inactive”. For the same compound, the Potency [14] was “inactive”.

In the case of `O=C(O)C(=O)c1cn(Cc2ccccc2)c2ccc(-c3ccc(OC(F)(F)F)cc3)cc12`, the Potency [1] is reported as 23.5 µM (active), the cell viability, % of control (lower = more cytotoxic) [5] is reported as 171% and the viability (% of control) [6] is reported as 118%. The outcome [8] was “inactive”, the Potency [9] was “inactive” and the Potency [10] was “inactive”. For the same compound, the Potency [11] was “inactive”, the outcome [17] was “inactive” and the Potency [4] was 18.7 µM (active).

With `NCCc1cc(O)c(O)cc1O` the AC50 [12] was 39.8 µM (active), the Potency [7] was “inactive” and the outcome [8] was “inactive”. The Potency [13] was “inactive” and the Potency [14] was “inactive”.

For `C[C@@H]1[C@@H](CC(C[C@H]2O[C@@H]3O[C@]4(C)CC[C@@H]5[C@H](C)CC[C@@H]([C@H]2C)[C@@]35OO4)C[S+](=O)([O-])c2ccc(COC(=O)N(C)C)cc2)O[C@@H]2O[C@]3(C)CC[C@H]4[C@H](C)CC[C@@H]1[C@@]24OO3` (stereo partly specified), the Potency [1] was 0.0332 µM (active), the Potency [2] was 0.418 µM (active) and the cell viability, % of control (lower = more cytotoxic) [5] was 15.5%. The viability (% of control) [6] was 13.4%, the Potency [7] was “inactive” and the outcome [8] was “inactive”. The Potency [9] was 0.418 µM (active), the Potency [10] was 0.264 µM (active) and the Potency [11] was 0.469 µM (active). For the same compound, the Potency [16] was 0.059 µM (active) and the Potency [3] was 0.118 µM (active).

For `CN(C)CCN(C)CCc1ccc(Cl)c(Cl)c1`, the Potency [1] was 18.7 µM (active), the Potency [2] was “inactive” and the cell viability, % of control (lower = more cytotoxic) [5] was 137%. For the same compound, the viability (% of control) [6] was 92.7%, the Potency [7] was “inactive” and the outcome [8] was “inactive”. For the same compound, the Potency [9] was “inactive”, the Potency [10] was “inactive” and the Potency [11] was “inactive”. For the same compound, the Potency [16] was “inactive” and the Potency [4] was 18.7 µM (active).

With `CC(C)=CCOc1c2occc2cc2ccc(=O)oc12` the AC50 [12] was 25.1 µM (active), the Potency [7] was “inactive” and the outcome [8] was “inactive”.

For `CO[C@@H](C(=O)N1Cc2[nH]nc(NC(=O)c3ccc(N4CCN(C)CC4)cc3)c2C1)c1ccccc1`, the Potency [1] was 0.332 µM (active) and the Potency [2] was 23.5 µM (active).

In the case of `Oc1cccc2cccnc12`, the outcome [12] is reported as “inactive”, the outcome [8] is reported as “inactive” and the Potency [13] is reported as “inactive”. The Potency [14] was “inactive”.
